# In PubChem BioAssay:
# Active and inactive are the calls of the source. Unless noted, no stated cut-off is given here; in the data, active means inhibition above about 80%; inactive means the rest.
# Columns and labels:
# [1] = viability loss with induced miR-34 in A549 – imaging, A549 dox-inducible miR-34, nuclei and caspase counts, primary screen (AID 1347080;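 active means compounds whose cell count with miR-34 switched on is under 0.7 times the count with it off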); details: A549 miR-34 inducible, Hoechst nuclei count, 48 h
# [2] = MELAS cybrid and Rieske KO viability enhancers – cell-based, MELAS cybrids, Rieske KO mouse fibroblasts, CellTiter-Glo, primary screen (AID 1508586;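 active means mean z-score across replicates of 1.96 or higher in either the MELAS or the Rieske mutant cell line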;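 further: z relative to plate mean and SD of compound and empty wells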); details: low glucose
# [3] = growth inhibition, single agent or in combination, cell-based, chromothripsis tumors, cisplatin or BGB combos (AID 1671449); details: LFS_MB_P medulloblastoma cells;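 further: cells exposed for 96 hours; 0% = vehicle DMSO and 100% = killing by high DMSO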
# [4] = growth inhibition, single agent and combos, cell-based, chromothripsis tumors, cisplatin or BGB combos (AID 1671450); details: HDN33 neuroblastoma cells, stronger effect = higher value;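 further: cells exposed to compound for four days; 0% = vehicle DMSO and 100% = cell killing by high DMSO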
# [5] = growth inhibition, single agents and combos, ICB984, cell-based, cisplatin or BGB combos, synergistic combos for chromothripsis tumors (AID 1671451; call rule not given here;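 further: cells exposed for 96 hours before readout; 0% = vehicle DMSO and 100% = killing by high DMSO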); details: ICB984 medulloblastoma cells, drug combinations, stronger effect = higher value
# [6] = growth inhibition, single agents and combos, LFS_MB_1R, cell-based, cisplatin or BGB combos, synergistic combos for chromothripsis tumors (AID 1671452); details: LFS_MB_1R medulloblastoma cells, stronger effect = higher value;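 further: cells exposed for 96 hours before readout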
# [7] = growth inhibition, single agents and combos, HTB85, cell-based, BGB or cisplatin IC20 combos, synergistic combos for chromothripsis tumors (AID 1671453); details: HTB85 osteosarcoma cells, drug combinations, stronger effect = higher value;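 further: cells exposed for 96 hours before readout; 0% = vehicle DMSO and 100% = high DMSO killing control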
# [8] = growth inhibition, single agents and combos, CRL2098, cell-based, BGB or cisplatin IC20 combos, synergistic combos for chromothripsis tumors (AID 1671454); details: CRL2098 osteosarcoma cells, drug combinations, stronger effect = higher value;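 further: cells exposed for 96 h before readout; 0% = vehicle DMSO and 100% = killing by high DMSO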
# [9] = growth inhibition, single agents and combos, HD-MB03, cell-based, BGB or cisplatin IC20 combos, synergistic combos for chromothripsis tumors (AID 1671455; in the data active means inhibition above about 83%;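 further: 0% = vehicle DMSO and 100% = high DMSO as cytotoxic control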); details: HD-MB03 medulloblastoma cells, stronger effect = higher value
# [10] = growth inhibition, single agents and combos, UWB1.289, cell-based, BGB or cisplatin combos, synergistic combos for chromothripsis tumors (AID 1671456); details: UWB1.289 ovarian carcinoma cells, stronger effect = higher value;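 further: cells exposed to compound for four days; 0% = vehicle DMSO and 100% = killing by high DMSO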
# [11] = growth inhibition, single agents and combos, LFS_MB_2R, cell-based, cisplatin combos, synergistic combos for chromothripsis tumors (AID 1671457); details: LFS_MB_2R medulloblastoma cells, stronger effect = higher value;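 further: cells exposed to compound for four days before readout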
# [12] = growth inhibition, MDA-MB-436, cell-based, BGB or cisplatin combos, synergistic combos for chromothripsis tumors (AID 1671458; call rule not given here;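 further: cells exposed for 96 hours; 0% = vehicle DMSO and 100% = killing by high DMSO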); details: MDA-MB-436 breast carcinoma growth inhibition, drug combinations, stronger effect = higher value
# [13] = UWB1.289_BRCA1 ovarian cancer growth, cell-based, BGB or cisplatin combinations (AID 1671459); details: UWB1.289 BRCA1 ovarian carcinoma, drug combinations, stronger effect = higher value
# [14] = drug combination toxicity in non-malignant astrocytes – cell-based, BGB or cisplatin IC20 combos, cytotoxicity control for chromothriptic childhood tumor combination screen (AID 1671460); details: Human astrocytes, viability inhibition, drug combinations, at 0.5 µM, stronger effect = higher value;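 further: cells exposed to compounds for 96 hours before viability readout; 0% = vehicle and 100% = killing control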
# [15] = BT084 cell growth, single and combined drugs, ICGC_MB145, cisplatin and BGB IC40 combos (AID 1671461); details: BT084 medulloblastoma cells, drug combinations, stronger effect = higher value;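 further: cells exposed to drugs for 96 hours; 0% = vehicle DMSO and 100% = high DMSO full killing control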
# [16] = RCMB18 cell growth, single agent and combined, cisplatin and BGB IC40 combos (AID 1671462); details: RCMB18 medulloblastoma cells, stronger effect = higher value;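 further: cells exposed to compound for four days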
# [17] = CRL1545 cell growth, single agent and combined, cisplatin and BGB IC20 combos (AID 1671464); details: CRL1545 osteosarcoma cells, stronger effect = higher value;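 further: cells exposed to compound for 96 hours before readout; 0% = vehicle DMSO and 100% = high DMSO killing control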
# [18] = compounds altering viability of human ES cells (AID 493140; call rule not given here;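 further: cells exposed to compounds for four days before counting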); details: human embryonic stem cell survival screen; stronger effect = higher value
# [19] = P. berghei load reduction in hepatocytes – cell-based, HepG2, luciferase luminescence, HepG2 viability, primary screen (AID 624349; in the data active means parasite load remaining mostly below about 12%, no sharp cut-off; inactive means mostly above about 10%;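 further: 100% = mean of DMSO negative control wells on the same plate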); details: P. berghei liver stage in HepG2, luciferase luminescence, concentration not given here; parasite load remaining: stronger effect = lower value; viability: measured here: HepG2 viability without parasites
# [20] = stronger effect = lower value, cell number ratio, induced over uninduced
# [21] = measured here: relative caspase fold change +Dox/-Dox
# [22] = measured here: total cells with miR-34 induction, stronger effect = lower value
# [23] = measured here: total cells without miR-34 induction
# [24] = MELAS cybrid survival, CellTiter-Glo 48 h, stronger effect = higher value
# [25] = Rieske KO mouse fibroblast survival, CellTiter-Glo 72 h
# [26] = measured here: combination with BGB IC40, at 0.05 µM
# [27] = measured here: with BGB IC20 combination, at 0.5 µM
# [28] = measured here: with cisplatin IC20 combination, at 0.5 µM
# [29] = measured here: combination with cisplatin, at 0.5 µM
# [30] = measured here: combination with cisplatin, at 5 µM
structure (smiles),measurement,setting,value
CC1CN(c2c(F)c(N)c3c(=O)c(C(=O)O)cn(C4CC4)c3c2F)CC(C)N1 (stereo not drawn),fold change,[1]; [20],0.949 (inactive)
same,fold change,[1]; [21],1.47
same,cell count,[1]; [22],8380
same,cell count,[1]; [23],8840
same,z-score,[2]; [24],-0.385 (inactive)
same,z-score,[2]; [25],0.474
same,inhibition,"[3]; at 0.5 µM, stronger effect = higher value",-8.35% (inactive)
same,inhibition,"[3]; measured here: combination with BGB IC20, at 0.005 µM",-4.46%
same,inhibition,"[3]; measured here: combination with BGB IC40, at 0.005 µM",-31.5%
same,inhibition,[3]; [26],-15.2%
same,inhibition,"[3]; measured here: combination with cisplatin, at 0.5 µM, stronger effect = higher value",-6.19%
same,inhibition,"[3]; measured here: combination with cisplatin, at 5 µM, stronger effect = higher value",-16.6%
same,inhibition,"[4]; BGB combo, at 5 µM",12%
same,inhibition,[4]; at 0.5 µM,-0.91% (inactive)
same,inhibition,"[4]; cisplatin combo, at 5 µM",-6.01%
same,inhibition,[4]; [27],11.5%
same,inhibition,[4]; [28],-1.5%
same,inhibition,"[4]; single agent, at 5 µM",6.32%
same,inhibition,"[5]; BGB IC20 combo, at 0.005 µM",-1.67%
same,inhibition,"[5]; BGB IC40 combo, at 0.005 µM",11%
same,inhibition,"[5]; BGB IC40 combo, at 0.05 µM",-1.88%
same,inhibition,[5]; at 0.5 µM,7.87% (inactive)
same,inhibition,"[5]; cisplatin combo, at 0.05 µM",-1.88%
same,inhibition,"[5]; cisplatin combo, at 0.5 µM",11.3%
same,inhibition,"[5]; cisplatin combo, at 5 µM",13.8%
same,inhibition,"[5]; measured here: 5 uM single agent, at 5 µM",-29.6%
same,inhibition,[6]; at 0.5 µM,-11.6% (inactive)
same,inhibition,[6]; [26],17.7%
same,inhibition,[6]; [29],-11.6%
same,inhibition,[6]; [30],6.53%
same,inhibition,[7]; at 0.5 µM,-1.44% (inactive)
same,inhibition,"[7]; measured here: with BGB IC20, at 0.5 µM",-7.64%
same,inhibition,"[7]; measured here: with BGB IC20, at 5 µM",3.84%
same,inhibition,"[7]; measured here: with cisplatin IC20, at 0.5 µM",-9.9%
same,inhibition,"[7]; measured here: with cisplatin IC20, at 5 µM",-0.774%
same,inhibition,"[7]; single agent, at 5 µM",7.58%
same,inhibition,[8]; at 0.5 µM,10.8% (inactive)
same,inhibition,"[8]; measured here: combination with BGB at IC20, at 0.5 µM",-2.31%
same,inhibition,"[8]; measured here: combination with cisplatin at IC20, at 0.5 µM",38.8%
same,inhibition,[9]; at 0.5 µM,-2.01% (inactive)
same,inhibition,"[9]; measured here: combo with BGB at IC20, at 0.5 µM",-4.41%
same,inhibition,"[9]; measured here: combo with cisplatin at IC20, at 0.5 µM",2.33%
same,inhibition,[10]; at 0.5 µM,8.04% (inactive)
same,inhibition,"[10]; measured here: inhibition with BGB combination, at 0.05 µM",0.724%
same,inhibition,"[10]; measured here: inhibition with cisplatin combination, at 0.05 µM",-2.03%
same,inhibition,[11]; at 0.5 µM,-6.3% (inactive)
same,inhibition,[11]; [29],-7.26%
same,inhibition,[11]; [30],2.01%
same,inhibition,[12]; at 0.5 µM,-9.1% (inactive)
same,inhibition,"[12]; measured here: BGB combination, at 0.5 µM",-2.77%
same,inhibition,"[12]; measured here: BGB combination, at 5 µM",-17.3%
same,inhibition,"[12]; measured here: cisplatin combination, at 0.5 µM",-22.6%
same,inhibition,"[12]; measured here: cisplatin combination, at 5 µM",-5.2%
same,inhibition,"[13]; BGB combination, concentration series, at 5 µM",10.9%
same,inhibition,[13]; at 0.5 µM,7.45% (inactive)
same,inhibition,"[13]; cisplatin combination, concentration series, at 5 µM",7.13%
same,inhibition,[14],-1.22% (inactive)
same,inhibition,[14]; measured here: combo with BGB IC20,2.7%
same,inhibition,[14]; measured here: combo with cisplatin IC20,-10.7%
same,inhibition,[15]; at 0.5 µM,-22.6% (inactive)
same,inhibition,"[15]; cisplatin combination, at 0.5 µM",-28.7%
same,inhibition,"[15]; cisplatin combination, at 5 µM",-70.7%
same,inhibition,"[15]; measured here: BGB IC40 combination 0.05 uM, at 0.05 µM",2.3%
same,inhibition,"[15]; single agent, at 5 µM",-7.96%
same,inhibition,[16]; at 0.5 µM,-6.55% (inactive)
same,inhibition,"[16]; cisplatin combo, at 5 µM",2%
same,inhibition,"[16]; measured here: BGB IC40 combination, at 0.05 µM",11.2%
same,inhibition,[16]; [29],-22.2%
same,inhibition,"[16]; single agent, at 5 µM",-18.8%
same,inhibition,[17]; at 0.5 µM,-2.34% (inactive)
same,inhibition,[17]; [27],14.7%
same,inhibition,[17]; [28],-10.9%
same,inhibition,"[17]; single agent, at 0.05 µM",39.2%
same,inhibition,"[17]; single agent, at 5 µM",26.7%
CC(=O)N(CC(C)C(=O)O)c1c(I)cc(I)c(N)c1I (stereo not drawn),survival,[18],3.33 (inactive)
same,parasite load remaining,[19],76.2% (inactive)
same,viability,[19],95.9%
same,fold change,[1]; [20],0.901 (inactive)
same,fold change,[1]; [21],1.42
same,cell count,[1]; [22],9460
same,cell count,[1]; [23],10500
same,z-score,[2]; [24],0.846 (inactive)
same,z-score,[2]; [25],0.109
